Compound activity (PubChem BioAssay)
Shown are actives, neighbours in structure and some others; about 6.2% of the full set was active somewhere.
ATXN2 expr inh – ATXN2 expression inhibition. HEK-293 ATXN2-luciferase reporter, luminescence, 24 h. Potency, µM (series often up to 57 µM), usual class: inhibitors. 360,000 compounds, 0.72% hits; note: nearly all actives have a fitted effect of over 55% in size
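qHTS (up to 57 uM final) was run with 24 h compound exposure of reporter cells at 37 °C. Each well was multiplexed: SteadyGlo luminescence measured ATXN2-luciferase expression after a fluorogenic Gly-Phe-AFC viability readout (25 uM final).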
KB-V1 MDR tox – kills drug-selected multidrug resistant KB-V1 cells; Potency, µM (top dose mostly 46.1 µM), actives largely listed as cytotoxic; 400,000 compounds, 3.4% hits; KB-V1 MDR cells viability, CellTiter-Glo, 72 h; note: nearly all actives have a fitted effect of over 60% in size
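In this primary screen, KB-V1 cells overexpressing P-gp are incubated with library compounds (lowest to highest concentration) for 72 h at 37 degrees C before a luminescent ATP viability read.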
HT1080-NT tox – kills 2HG-producing HT-1080-NT fibrosarcoma cells; HT-1080-NT fibrosarcoma viability, CellTiter-Glo ATP luminescence, 48 h; Potency, µM (doses to about 46.1 µM), hits mostly cytotoxic; 360,000 compounds, 1.6% hits; AID 686970;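 note: NT is the 2HG producing partner of a matched IDH1 knockdown line; nearly all actives have a fitted effect of over 55% in size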
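Viability of the 2HG-overproducing fibrosarcoma line after 48 hours of compound exposure at 37 degrees C was determined by luminescence with CellTiter-Glo, and concentration-effect curves were then fitted and categorized.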
KB-3-1 cytotox – KB-3-1 parental cell cytotoxicity. KB-3-1 viability, CellTiter-Glo ATP luminescence, 72 h. Potency, µM (series often up to 46.1 µM), most hits filed as cytotoxic. 400,000 compounds, 1.4% hits. AID 1347075; note: nearly all actives have a fitted effect of over 60% in size
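Cytotoxicity in the drug-sensitive parental line KB-3-1 was scored as loss of CellTiter-Glo luminescence following 72 h incubation with compound. Values come from curve fitting of normalized concentration-response data.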
HT1080 IDH1KD tx – kills HT-1080 cells with IDH1 knockdown | HT-1080 IDH1 knockdown viability, ATP luminescence, 48 h | Potency, µM (doses to about 46.1 µM), usual class: cytotoxic | 360,000 compounds, 2% hits
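Assay cells: HT-1080 with IDH1 knockdown, 750 per well, RPMI/5% FBS. Exposure: 48 h at 37 °C following 2 h pre-incubation. Read: CellTiter-Glo luminescence; fitted concentration-response, curve class assigned.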
ATXN viability – cell viability loss in ATXN counter-screen. S2 cells (HEK-293 line with an ATXN2-luciferase reporter) viability, CellTiter-Fluor protease fluorescence, 24 h. 400,000 compounds, 0.49% hits. Potency, µM (doses to about 56.7 µM), most hits filed as cytotoxic; note: nearly all actives have a fitted effect of over 40% in size
Numbers stand for hits; – = inactive; ? = inconclusive; · = no result shown. Calls come from the whole dose curve; as a rule, active = well fitted curve in the direction sought with a large enough effect; inconclusive = small, poorly fitted or top-dose-only effect, or another doubt; inactive = no such curve, though single readings can be large; an effect the other way counts as inactive or inconclusive.

SMILES	ATXN2 expr inh	KB-V1 MDR tox	HT1080-NT tox	KB-3-1 cytotox	HT1080 IDH1KD tx	ATXN viability
COc1ccc(NS(=O)(=O)c2ccc(SC)cc2)c(OC)c1	–	18.4µM	–	–	–	–
Cc1ccc2[nH]cc(C(=O)CN3CCN(c4ccccc4F)CC3)c2c1	?	10µM	–	–	–	?
NC(=O)c1cc[n+](CC2=C(C(=O)[O-])N3C(=O)[C@@H](NC(=O)Cc4cccs4)[C@H]3SC2)cc1	–	·	·	·	·	–
O=C(CCSc1nnc(-c2ccco2)o1)Nc1ccc(F)cc1	·	–	–	–	–	–
COC(=O)c1cc(NC(=O)/C=C/c2ccc3c(c2)OCO3)cc(C(=O)OC)c1	?	–	?	–	?	?
CS(=O)(=O)N1CCN(c2ccccc2NC(=O)c2cccc3ccccc23)CC1	–	–	–	–	–	?
COc1cc(/C=N/N2CCCCC2)cc([N+](=O)[O-])c1O	–	–	–	?	–	–
FC(F)(F)c1nc2nc(Cl)c(Cl)nc2[nH]1	·	–	–	?	–	?
Cc1cccn2c(=O)c(C(=O)NC3CCCCC3)c(O)nc12	·	?	–	?	–	–
CCOc1ccc(-n2c(-c3ccc(OC)cc3)c[n+]3c2CCCCC3)cc1	·	–	?	2.1µM	3.7µM	–
Cc1ccc(N2CC(C(=O)Nc3ccccc3C(=O)NC3CCCCC3)CC2=O)cc1 (centres undefined)	–	3.66µM	–	–	–	–
CCn1c(CN2CCC(C)CC2)nc2cc(S(=O)(=O)N3CCCCC3)ccc21	·	?	–	–	–	?
O=C(c1ccc(Br)cc1)c1cc([N+](=O)[O-])ccc1N1CCCCC1	–	?	1.8µM	1µM	2.1µM	?
Cc1cc(C)c2nc(NNC(=O)c3ccc(S(=O)(=O)N4CCCC(C)C4)cc3)sc2c1 (centres undefined)	–	–	?	4.1µM	?	–
O=C(c1ccc(CS(=O)c2cccc(Cl)c2)o1)N1CCN(C2CCCCC2)CC1 (centres undefined)	–	–	–	–	–	–
Nc1nonc1-n1nnc(C(=O)N/N=C/c2cc(Br)ccc2O)c1CNc1ccccc1	–	–	?	?	23µM	?
CCc1nnc(NC(=O)c2ccc(S(=O)(=O)N3CCCc4ccccc43)cc2)o1	?	?	?	–	7.1µM	?
CCc1nc2c(OCc3c(C)noc3C)cccn2c1N(C=O)Cc1ccccc1	–	–	–	–	–	–
Cc1cc(C)c2c(=N)c3ccccc3n(CCCCCCCCn3c4ccccc4c(=N)c4c(C)cc(C)nc43)c2n1	28µM	–	–	?	?	?
COC(=O)c1ccc(OC(=O)CS(=O)c2ccccc2[N+](=O)[O-])cc1 (centres undefined)	–	–	–	–	–	–
O=c1[nH]c(=O)n([C@H]2O[C@H](CO)[C@@H](O)[C@@H]2O)cc1/C=C\Br	–	·	·	·	·	–
CC1(C)CC(=O)c2c(C(F)(F)F)nn(-c3ccc(C(N)=O)c(NC4CCC(OC(=O)CN)CC4)c3)c2C1 (centres undefined)	0.217µM	·	·	·	·	·
Cc1ccc2nc(N)[nH]c(=O)c2c1Sc1ccncc1	13µM	·	·	·	·	–
CCN(CC)CCCN=C1N[C@@H](c2cccc(F)c2)C(C(=O)OC)=C(C)N1Cc1ccccc1	22.4µM	?	?	?	?	25.1µM
O=C(C1=C(c2ccccc2)C(=O)c2ccccc2C1=O)c1ccccc1	?	?	?	?	14.6µM	·
SMILES	ATXN2 expr inh	KB-V1 MDR tox	HT1080-NT tox	KB-3-1 cytotox	HT1080 IDH1KD tx	ATXN viability
Cc1c(C(=O)Nc2ccc(S(=O)(=O)N(C)C3CCN(C)CC3)cc2)oc2ccccc12	?	20.6µM	–	–	–	?
CCCCC(=O)O[C@H]1CC[C@H]2[C@@H]3CCc4cc(O)ccc4[C@H]3CC[C@]12C	?	?	21µM	?	?	?
Cc1cc(C)nc(NC(=O)c2ccc(Br)cc2)n1	–	–	–	–	–	–
CCc1ccc2[nH]c(=O)c(CN(CCN(C)C)C(=O)Nc3ccccc3OC)cc2c1	–	–	?	–	?	–
COCCOC(=O)c1[nH]c2c(c1C)C(=O)CC(c1cc(OC)c(OC)c(OC)c1)C2 (centres undefined)	–	–	–	–	–	–
Cc1ccc(NC(=O)Cn2c(=O)nc(-c3ccccc3F)c3cc(Cl)ccc32)c(Br)c1	–	?	·	16.4µM	·	–
C=CCN1CC[C@@H](O)C(=C)S1(=O)=O	·	–	·	–	·	·
Cc1ccc(/C=N/NC(=O)c2ccc3ccccc3c2)s1	–	?	?	5.8µM	2.31µM	–
Cc1cccc(Sc2c([N+](=O)[O-])ncn2C)c1	–	–	–	–	–	–
Clc1ccc2nc(SCc3nnc(-c4ccccc4)o3)[nH]c2c1	–	16µM	–	–	–	–
COc1cc(S(=O)(=O)Nc2cc(C)cc(C)c2)ccc1F	–	23µM	?	–	?	–
CC(=O)N[C@H]1[C@H]([C@H](O)[C@H](O)CO)OC(C(=O)O)=C[C@@H]1N=C(N)N	–	·	·	·	·	–
Cc1cccc(-c2noc(-c3ccc4c(c3)OCO4)n2)c1	–	?	–	–	–	·
CC1(C)OB(c2cnc(C#N)nc2)OC1(C)C	·	·	–	·	–	·
CN1c2ccc(Cl)cc2C(=O)NC1c1ccc([N+](=O)[O-])s1 (centres undefined)	–	–	?	–	23µM	–
Cc1c(C(=O)NC(C)(C)CO)sc2ncnc(NCCN(C)C)c12	·	·	·	·	·	–
CSc1ccccc1C(=O)N1CCN(c2cccc(Cl)c2)CC1	–	16.4µM	?	–	23.1µM	–
Cc1ccc(OCCCn2c(-c3ccc(Cl)cc3)nc3ccccc3c2=O)cc1C	–	?	·	–	·	–
COc1ccc(S(=O)(=O)N(Cc2cc3cc(C)ccc3[nH]c2=O)CC2CCCO2)cc1 (centres undefined)	–	7.31µM	–	–	–	?
Cc1ccc(CN2C(=O)C(F)(F)Oc3ccccc32)cc1	–	–	–	–	–	–
